Screens deposited in PubChem by National Center for Advancing Translational Sciences (NCATS).
A549 viability – A549 cytotoxicity, counter-screen for Nrf2 inhibitors; A549 ARE-Fluc cells, CellTiter-Fluor viability, 18-24 h; Potency, µM (series often up to 46 µM), for the others: at the highest dose activity change, negative = cytotoxicity, hits mostly inhibitors; actives 0.16% (n = 390,000); AID 504648; further: potency means the concentration at half of the fitted maximal effect; on the % scale 0 is the no-effect control and ±100 the full control effect
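A549 ARE_Fluc cells in 5% FBS OPTI-MEM were exposed to compounds in concentration-response for 18-24 h at 37 deg C. Viability was read by CellTiter-Fluor fluorescence (Ex 405/Em 525) after 30 min, before the luciferase read.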
ERG-DNA inh – ERG Ets/DNA interaction inhibition. P11308. actives 0.028% (n = 370,000). Potency, µM (doses to about 76.9 µM), inactives show at the top dose FP activity, negative = inhibition, usual class: inhibitors. AID 624246. fluorescence polarization, His-ERG Ets domain / labelled DNA; active means well fitted inhibition curve with a large enough effect in the polarisation, with a control signal flat; inconclusive means small, poorly fitted or top-dose-only effect, or effect the other way, or a change in a side signal; inactive means no such curve, though single readings can be large or run the other way; the % refers to the polarisation;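 further: polarization taken with two DNA probes labelled with fluorescein and Texas red; potency means the concentration at half of the fitted maximal effect; % of control where 0% means no effect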
Target sequence (P11308 whole entry, looked up, the tested form may be a part): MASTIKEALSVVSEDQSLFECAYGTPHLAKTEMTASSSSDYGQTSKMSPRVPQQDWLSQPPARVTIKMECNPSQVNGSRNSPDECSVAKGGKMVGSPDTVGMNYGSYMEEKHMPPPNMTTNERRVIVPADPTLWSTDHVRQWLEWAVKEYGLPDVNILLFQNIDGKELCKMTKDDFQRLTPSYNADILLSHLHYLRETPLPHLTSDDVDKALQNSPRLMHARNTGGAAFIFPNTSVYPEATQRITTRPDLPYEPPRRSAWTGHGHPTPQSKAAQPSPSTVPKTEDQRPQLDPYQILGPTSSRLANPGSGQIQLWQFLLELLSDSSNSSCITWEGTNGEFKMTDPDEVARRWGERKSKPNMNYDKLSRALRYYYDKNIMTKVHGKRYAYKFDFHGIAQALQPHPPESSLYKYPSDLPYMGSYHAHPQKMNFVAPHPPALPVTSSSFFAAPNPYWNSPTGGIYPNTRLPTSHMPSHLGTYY
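His-tagged ERG Ets domain (1 uM in the protein solution; 300mM KCl, 50mM Tris-HCl, 1mM EDTA, 1mM DTT, pH 7.5) received compound, then a probe mix of 5 nM fluorescein-DNA and 100nM Texas-615-DNA. Fluorescence polarization was read for both dyes.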
ALOX12 inh – inhibitors of human 12S-lipoxygenase ALOX12; P18054; purified 12hLO, xylenol orange hydroperoxide absorbance; Potency, µM (series often up to 108 µM), inactives show at the top dose activity change, negative = inhibition, usual class: inhibitors; actives 1.1% (n = 580,000); AID 1671190; further: potency means the concentration at half of the fitted maximal effect; on the % scale 0 is the no-effect control and ±100 the full control effect
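Purified human 12hLO at 150 nM in 25 mM Hepes, 0.01% Triton X-100, pH 7.0, preincubated 15 min at room temperature with compound. Reaction started with 40 uM arachidonic acid, 30 min at room temperature. Hydroperoxide measured by Fe-xylenol orange, 573/405 nm absorbance ratio.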
Nrf2 activator – activates Nrf2 signaling; AREc32 ARE-luciferase reporter (MCF7-derived line), luminescence, 24 h; Potency, µM (highest dose often 46.1 µM), for the others: top-dose activation, hits mostly activators; actives 0.31% (n = 410,000); AID 624171; further: potency means the concentration at half of the fitted maximal effect; % of control where 0% means no effect; nearly all actives have a fitted effect of over 65% in size
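Luminescent ARE reporter assay in AREc32_Fluc cells: overnight plating at 37 deg C, 24 hr compound incubation, Steady-Glo added, 30 min RT before reading.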
LDHA block – inhibitors of human lactate dehydrogenase A. P00338. purified LDHA, NADH/diaphorase-resazurin fluorescence; active compounds read low. activity change, % (values are at about 110 or 230 µM). actives 0.15% (n = 480,000). AID 1347041; in the data active means activity change below about -30%; inconclusive means mostly about -25% to -30%;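 further: plate controls were DMSO wells for no effect and wells without enzyme for full effect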
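Remaining NADH was detected by diaphorase (0.133 mg/mL) converting 37 µM resazurin to fluorescent resorufin, read at 0 and 20 minutes. The preceding 5-minute room-temperature reaction used 2 nM LDHA, 0.2 mM sodium pyruvate and 0.06 mM NADH at pH 7.4.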
Nrf2 inh – Nrf2 pathway inhibition; A549 ARE-Fluc reporter, luciferase luminescence, 18-24 h; Potency, µM (top dose mostly 46 µM), without a hit: at the top dose activity change, negative = inhibition, actives largely listed as inhibitors; actives 2.1% (n = 360,000); AID 504444; further: potency means the concentration at half of the fitted maximal effect; on the % scale 0 is the no-effect control and ±100 the full control effect; nearly all actives have a fitted effect of over 60% in size
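Cells were seeded and rested 2 h, then exposed to compounds for 18-24 h. CellTiter-Fluor was read first as a viability measure. BugLite was added 15 min before the final luminescent read of ARE-luciferase activity in A549 cells.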
The depositor's hits bear a star; ? = inconclusive; nt = not tested or not shown; [ ] = another dose, or the depositor's remark. Hits are enriched below; roughly 2.7% of the tested compounds scored in any of these assays. Unless noted, the call rests on the fitted dose curve; in most records, active means well fitted curve in the direction sought with a large enough effect; inconclusive means small, poorly fitted or top-dose-only effect, or another doubt; inactive means no such curve, though single readings can be large; an effect the other way counts as inactive or inconclusive.

SMILES	A549 viability	ERG-DNA inh	ALOX12 inh	Nrf2 activator	LDHA block	Nrf2 inh
CCCCn1c(N)c(N(CC)C(=O)Cn2c(CC)nc3ccccc32)c(=O)[nH]c1=O	nt	nt	25µM*	nt	6	nt
COc1ccc(NC(=O)Nc2sc(NS(=O)(=O)c3ccccc3)nc2C)cc1	-1%	-1%	22µM*	4%	-5	2%
O=C(/C=C/c1cccc([N+](=O)[O-])c1)Nc1ccc(NC(=O)c2cccs2)cc1	-3%	-1%	?	-1%	-6	-6%
COc1cc(CC(=O)Nc2nc(-c3ccccc3)c(C(C)=O)s2)cc(OC)c1OC	-11%	7%	-28%	1%	3	21µM*
Cc1sc(NC(=O)C(c2ccccc2)c2ccccc2)c(C#N)c1C	nt	nt	?	nt	-1	nt
CCn1cnc2c1c(=O)n(CC(=O)Nc1ccccc1N1CCCC1=O)c(=O)n2Cc1ccccc1	nt	nt	?	nt	4	nt
CCC(=O)Nc1nc2ccccc2n1Cc1ccc(Cl)cc1	-7%	-7%	19%	-2%	-15	21µM*
c1ccc(CNc2ncncc2-c2ccc3c(c2)OCO3)cc1	nt	nt	25µM*	nt	nt	nt
Cc1ccc(S(=O)(=O)c2nnn3c2nc(NCCc2ccccc2)c2sccc23)cc1	-1%	-2%	-21%	-1%	5	21µM*
C/C(CCC12CC3CC(CC(C3)C1)C2)=N\NC(N)=S	-13%	1%	10µM*	4%	-11	-18%
COc1ccc(OC)c(C2CC(=O)N3CN(c4cccc(Cl)c4)CSC3=C2C#N)c1 (stereo not given)	-12%	-13%	?	0%	3	10%
COc1ccc(C#CC2=CC(=O)CC(C)(C)C2)cc1	nt	nt	-20%	13µM*	-5	nt
CCOP(=O)(OCC)c1nc(-c2ccccc2)oc1NCc1ccco1	nt	nt	17%	nt	5	nt
COc1ccc(-c2cc(OC)c3ccccc3n2)cc1	-11%	9%	45µM*	5%	-2	20%
COc1cc(OC)cc(-c2nnc(NC(=O)CCS(=O)(=O)c3ccc(F)cc3)o2)c1	?	-9%	-2%	?	3	21µM*
COc1ccc(OCC(=O)Nc2ccc3oc(-c4ccccc4C)nc3c2)cc1	nt	nt	12%	nt	-12	nt
Cc1ccc(S(=O)(=O)NNC(=O)c2sccc2-n2cccc2)cc1	-5%	-9%	32µM*	0%	1	4%
COC(=O)Cn1c(Nc2ccccc2)nc2c1c(=O)n(C)c(=O)n2C	nt	nt	30%	nt	-5	nt
CCN(c1ccccc1)S(=O)(=O)c1cccc(C(=O)Nc2ccc3oc(C)nc3c2)c1	nt	nt	0%	nt	-24	nt
Cc1ccccc1-c1n[nH]c(=S)n1/N=C/C=C/c1ccco1	-4%	30%	?	13µM*	4	?
CCOc1ccc(OCC)c(NC(=O)C2COc3ccccc3O2)c1 (stereo not given)	0%	-1%	12%	3%	1	?
CCOc1ccccc1NC(=O)c1cc2c(N3CCSCC3)nc(C)cn2n1	nt	nt	17%	nt	nt	nt
COc1ccc(/C(C)=N/Nc2nc(C)cc(-c3ccccc3)n2)cc1	-14%	0%	0%	3%	-5	15µM*
Cc1ccc(-c2csc3ncnc(N4CCN(Cc5ccccc5)CC4)c23)cc1	-9%	4%	-6%	0%	-3	23µM*
Cc1[nH][nH]c(=O)c1C(c1ccc(OCc2c(F)cccc2Cl)cc1)c1c(C)[nH][nH]c1=O	nt	nt	?	nt	33	nt
SMILES	A549 viability	ERG-DNA inh	ALOX12 inh	Nrf2 activator	LDHA block	Nrf2 inh
Cc1nnc(SCC(=O)NCCc2ccco2)c2nn(-c3ccc(Cl)cc3)c(C)c12	nt	nt	32µM*	nt	7	nt
CCN(CC(=O)Nc1ccccc1OC)C(=O)c1ccc2[nH]c3c(c2c1)CC(C)CC3 (stereo not given)	?	1%	1%	0%	-1	?
Cc1cc(-c2nc3c(c(=O)[nH]c(=O)n3Cc3ccccc3)n2CC2CCCO2)cc(C)c1O (stereo not given)	nt	nt	?	nt	-3	nt
COc1ccc(/C=C/c2cnc3ccccc3n2)cc1OC	nt	nt	nt	nt	2	nt
FC(F)c1n[nH]c(C(F)F)c1Cl	nt	nt	24%	nt	7	nt
Cc1cc(-c2n[nH]c(=S)n2/N=C/c2ccc(Cl)c([N+](=O)[O-])c2)n[nH]1	-7%	-2%	40µM*	7%	-4	3%
O=C(CSc1oc(-c2ccco2)nc1S(=O)(=O)c1ccccc1)NCC1CCCO1 (stereo not given)	-1%	0%	?	-1%	1	nt
Cc1noc2nc(-c3ccccc3F)cc(C(=O)NCc3ccccc3)c12	nt	nt	-39%	nt	2	nt
C=C(C)c1cccc(C(C)(C)NC(=O)Nc2ccc(C)cn2)c1	-7%	nt	-5%	6%	1	?
O=C(O)CCCCCCCCCC(=O)O	nt	nt	-1%[176 µM]	nt	nt	nt
N#Cc1c(C(F)(F)F)cc(-c2ccc(Cl)cc2)[nH]c1=O	-25%	4%	14%	1%	-5	16µM*
CCn1c(/C=C/c2ccc(O)c(O)c2)nc2ccccc2c1=O	-6%	2%	14µM*	9%	10	13%
CC1CCN(S(=O)(=O)c2cc(C(=O)N3CCN(c4ncccn4)CC3)ccc2Br)CC1	1%	-10%	-6%	0%	-8	23µM*
CCC1(c2ccc(F)cc2)NC(=O)N(CC(=O)N2CCN(S(=O)(=O)c3ccc(C)cc3C)CC2)C1=O (stereo not given)	-22%	-5%	342%	6%	-1	18µM*
O=C(NC(=S)NC1CCCCCC1)c1cncc(Br)c1	12%	3%	32µM*	4%	-6	?
Oc1c(Br)cc(C2N=C(c3ccccc3)NO2)cc1Br (stereo not given)	1%	-2%	28µM*	18%	9	5%
CC(C)CC(NC(=O)CCC(=O)OCC(=O)[C@@]1(O)CCC2[C@@H]3CCC4=CC(=O)C=C[C@]4(C)C3[C@@H](O)C[C@@]21C)C(=O)O (stereo not given in full)	-12%	10%	1%	0%	-4	?
CCCOc1ccc(C(=O)NNC(=S)NC(C)=O)cc1	-5%	-2%	-3%	-1%	-6	?
Cc1ccc(C(=O)N/N=C/c2ccc([N+](=O)[O-])s2)cc1	?	7%	-5%	-4%	-35*	16µM*
CNC(=O)CCC[C@H]1NC[C@@H]2CC1CN(Cc1ccccc1)C2	nt	nt	8.9µM*	nt	nt	nt
C/C(=N\Nc1nc2ccccc2nc1C)c1ccccc1O	-14%	-1%	-4%	6%	-2	0%
Fc1ccccc1-c1nc(-c2ccncc2)no1	2%	-2%	-5%	13µM*	-2	?
